Source: PubChem BioAssay (EPA / NIEHS)
Where “and” joins values, the source holds several entries; their conditions need not be identical. Equal entries are not always repeated. A structure can be active in one record and inactive in another. Calls of active or inactive are those of the source. The calls were made as follows: active = hit-call score of the fitted dose curve at least 0.9, where 1 is the maximum; inactive = score below 0.9.

assay: ATG_AP_2_CIS: Attagene CIS-FACTORIAL HepG2 Assay for human Activator Protein 2 (AP-2) (AID 2282932); settings: HepG2 AP-2 cis-reporter, Attagene transcription factor profiling; AC50: actives raise or lower the signal unless noted; outcome: actives raise or lower the signal unless noted
Description: ATG_CIS is a cell-based, multiplexed-readout assay that uses HepG2, a human liver cell line, with measurements taken at 24 hours after chemical dosing in a 24-well plate.ATG_AP_2_CIS is one of 52 assay component(s) measured or calculated from the ATG_CIS assay. It is designed to make measurements of mRNA induction, a form of inducible reporter, as detected with fluorescence intensity signals by Reverse transcription polymerase chain reaction (RT-PCR) and Capillary electrophoresis technology.Data from the assay component ATG_AP_2_CIS was analyzed into 1 assay endpoint. This assay endpoint, ATG_AP_2_CIS, was analyzed with bidirectional fitting relative to DMSO as the negative control and baseline of activity. Using a type of inducible reporter, measures of mRNA for gain or loss-of-signal activity can be used to understand the reporter gene at the transcription factor-level as they relate to the gene TFAP2A and TFAP2B and TFAP2D. Furthermore, this assay endpoint can be referred to as a primary readout, because this assay has produced multiple assay endpoints where this one serves a reporter gene function. To generalize the intended target to other relatable targets, this assay endpoint is annotated to the dna binding intended target family, where the subfamily is basic helix-turn-helix leucine zipper.
Human liver HepG2 cells are transiently transfected with multiple reporter transcription units (MRTUs) in 6-well plates using FuGene 6 reagent (Roche; 3 ml FuGene/1 mg DNA). The MRTU constructs are regulated by a cis-regulating element (promoter). […] A major difference between the CIS and TRANS system is that in CIS activities of endogenous TFs are measured, whereas the TRANS assay evaluates changes in activities of exogenous, chimeric NR-Gal4 proteins. […] At the end of 24 hour incubation, total RNA was isolated using TriZol reagent (Invitrogen). The isolated RNA is then reverse-transcribed using oligo(dT) primer and Mo-MLV reverse transcriptase (Invitrogen) with DNAse I (Ambion) treatment for 30 min. The one-tenth of the produced cDNA was amplified by PCR using Taq DNA polymerase (Invitrogen) and two reporter sequence-specific primers. The PCR products were fluorescently labeled by primer extension with 6-arboxyfluorescein (6-FAM) 5'-labeled reporter sequence-specific primer (2 min at 95 C, 20 s at 68 C and 10 min at 72 C) and these products were digested with 5U of HpaI (New England Biolabs) for 2h at 37 C. The fragments were purified using Qiaquick PCR columns (Qiagen), analyzed on an ABI 3130xL genetic analyzer (Applied Biosystems) with peak positions identified by using a set of X-rhodamine (ROX)-labeled MapMarker1000 molecular weight standards (BioVentures). The raw capillary electrophoresis data was processed using Attagraph software (Attagene).

Row | Structure (SMILES) | AC50 | outcome
1 | OCCN1CN(CCO)CN(CCO)C1 | 143 µM (active) | –
2 | O=C1OC2(c3ccccc31)c1cc(I)c(O)c(I)c1Oc1c2cc(I)c(O)c1I | – | inactive
3 | CCCCCCCCCC=CCC1CC(=O)OC1=O (stereo not given) | – | inactive
4 | Oc1ccc(Cc2ccccc2O)cc1 | – | inactive
5 | CC(C)CCOCCC(C)C | – | inactive
6 | NC(=NCCCCCCN=C(N)/N=C(\N)Nc1ccc(Cl)cc1)/N=C(\N)Nc1ccc(Cl)cc1 | 16.9 µM (active) | inactive
7 | C=CC(=C)CC/C=C(\C)CCC=C(C)C | – | inactive
8 | Oc1c(Cl)cc(Cl)cc1Sc1cc(Cl)cc(Cl)c1O | – | inactive
9 | O=C(Nc1ccc(Cl)c(Cl)c1)c1cc(Cl)cc(Cl)c1O | 2.07 µM (active) | –
10 | O=S(=O)(O)c1ccc2cc(O)ccc2c1 | – | inactive
11 | c1cnc2c(c1)ccc1cccnc12 | 5.84 µM (active) | inactive
12 | O=C1NS(=O)(=O)c2ccccc21 | – | inactive
13 | FCOC(C(F)(F)F)C(F)(F)F | – | inactive
14 | COC(O)c1ccccc1 (stereo not given) | – | inactive
15 | C=C(c1ccc(C(=O)O)cc1)c1cc2c(cc1C)C(C)(C)CCC2(C)C | 18.3 µM (active) and 34.7 µM (active) | –
16 | CCCCc1oc2ccccc2c1C(=O)c1cc(I)c(OCCN(CC)CC)c(I)c1 | 130 µM (active) | –
17 | CCOC(C)=O | – | inactive
18 | Oc1c(Cl)ccc(Cl)c1Cl | – | inactive

Row | Structure (SMILES) | AC50 | outcome
19 | CC1CNCC(C)O1 (stereo not given) | – | inactive
20 | O=P(O)(O)CCC(F)(F)C(F)(F)C(F)(F)C(F)(F)C(F)(F)C(F)(F)C(F)(F)C(F)(F)F | – | inactive
21 | C[C@]12CC[C@@H]3c4ccc(O)cc4CC[C@H]3[C@@H]1C[C@@H](O)[C@@H]2O | 24.9 µM (active) | inactive
22 | O=c1cc(-c2ccccc2)oc2ccc3ccccc3c12 | – | inactive
23 | O=C(C=C(O)C(F)(F)F)C(F)(F)F | – | inactive
24 | O=C(F)C(F)(F)C(F)(F)C(F)(F)C(F)F | – | inactive
25 | CCOC=C(C(=O)OCC)C(=O)OCC | – | inactive
26 | O=C(NO)c1ccccc1 | 63.6 µM (active) and 59.8 µM (active) | inactive
27 | CCc1ccccc1O | – | inactive
28 | Cc1ccccc1C(OCCN(C)C)c1ccccc1 (stereo not given) | – | inactive
29 | CC(=O)Nc1ccc(S(N)(=O)=O)cc1 | – | inactive
30 | COCN(COC)c1nc(N(COC)COC)nc(N(COC)COC)n1 | – | inactive
31 | C=CC(=O)OCCC(F)(F)C(F)(F)C(F)(F)C(F)(F)C(F)(F)C(F)(F)F | – | inactive
32 | O=S(=O)(c1ccc(OCc2ccccc2)cc1)c1ccccc1O | – | inactive
33 | CC=O | – | inactive
34 | CCN(CC)CC | – | inactive
35 | O=C(CCCN1CCC(O)(c2ccc(Cl)cc2)CC1)c1ccc(F)cc1 | – | inactive
36 | OCC(F)(F)C(F)(F)C(F)(F)C(F)(F)C(F)(F)C(F)(F)C(F)(F)C(F)(F)C(F)(F)C(F)(F)C(F)(F)F | – | inactive
